This passage reports growth results from PubChem BioAssay (NCI).

Test systems include NCI-H23 lung; NCI-H226 lung; NCI-H322M lung; HOP-62 NSCLC; NCI-H460 lung; HOP-92 NSCLC; NCI-H522 lung; A549/ATCC NSCLC; 786-0 renal; COLO 205 colon; DU-145 prostate; K-562 leukemia; MALME-3M melanoma; MDA-MB-231 breast; RXF 393 renal; SF-268 CNS; SF-295 CNS; SF-539 CNS; UACC-257 melanoma; M14 melanoma.
Common to all, as to assay: NCI-60 one-dose screen, 48 h (100 = growth as untreated, 0 = no growth, -100 = all killed)
Holding throughout (details): 10 µM unless noted

About 83,000 compounds went through this panel and 20% of them were active in at least one assay; those are over-represented in the sample as a whole.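 For each line, cells grew in 96-well plates with the test compound present at a single concentration for 48 hours.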 A number with no mark means an inactive call. Calls of active or inactive are those of the source. Rule for the calls: active = growth percent below 10; inactive = the rest.

Regarding `Cc1ccc(Nc2cc(=S)nc(N)[nH]2)cc1C`, the growth was 90.8% with NCI-H23 lung; 97.1% with NCI-H226 lung; 98.1% in the experiment with NCI-H322M lung; 89.3% in the experiment with HOP-62 NSCLC; 103% with NCI-H460 lung; 75.7% in the experiment on HOP-92 NSCLC. In addition, the growth was 91.1% in the experiment on NCI-H522 lung; 99.9% in the experiment on A549/ATCC NSCLC; 98.9% in the experiment on 786-0 renal; 112% with COLO 205 colon; 102% with DU-145 prostate; 92.9% in the experiment on K-562 leukemia. The growth in the experiment with MALME-3M melanoma is 100%; in the experiment with MDA-MB-231 breast, 80.6%; with RXF 393 renal, 107%; in the experiment on SF-268 CNS, 100%; in the experiment on SF-295 CNS it was 98.6%; with SF-539 CNS, 96.4%. The growth is 103% with UACC-257 melanoma and 93.7% in the experiment with M14 melanoma.
Consider `O=C(Nc1ccc2cc3ccc(NC(=O)N4CCCCCC4)cc3nc2c1)N1CCCCCC1`, for which the growth with NCI-H23 lung was -39% (active); in the experiment on NCI-H226 lung, -58.5% (active); with NCI-H322M lung it was 31.4%; in the experiment with HOP-62 NSCLC, -47.4% (active); in the experiment with NCI-H460 lung, -55.6% (active); in the experiment on HOP-92 NSCLC it was -77.8% (active). Moreover, the growth with NCI-H522 lung was -70.4% (active); in the experiment on A549/ATCC NSCLC, -11.3% (active); in the experiment with 786-0 renal, -57.9% (active); in the experiment with COLO 205 colon, -48.8% (active); with DU-145 prostate, -25.7% (active); in the experiment on K-562 leukemia it was -11.1% (active). Besides, the growth in the experiment on MALME-3M melanoma was -85.3% (active); in the experiment on MDA-MB-231 breast, -69.1% (active); in the experiment with RXF 393 renal, -76.3% (active); with SF-268 CNS, -41.3% (active); with SF-295 CNS it was -79.4% (active); in the experiment with SF-539 CNS, -71.1% (active). The growth in the experiment with UACC-257 melanoma was -75.7% (active); in the experiment on M14 melanoma, -66.2% (active).
As to `O=S(=O)(NCCCNc1nccc(-c2c(-c3cccc(O)c3)nc3occn23)n1)c1ccc(F)cc1`, the growth is 88.6% in the experiment on NCI-H23 lung; 110% with NCI-H226 lung; 103% in the experiment on NCI-H322M lung; 117% in the experiment on HOP-62 NSCLC; 80.9% in the experiment with NCI-H460 lung; 116% in the experiment on HOP-92 NSCLC. Besides, the growth in the experiment on NCI-H522 lung is 77.7%; with A549/ATCC NSCLC it was 88.8%; with 786-0 renal, 92.1%; with COLO 205 colon, 35.5%; in the experiment on DU-145 prostate, 85.8%; in the experiment on K-562 leukemia, 68.7%. In addition, the growth is 17.9% with MALME-3M melanoma; 62.7% in the experiment on MDA-MB-231 breast; 68% with RXF 393 renal; 84.5% in the experiment on SF-268 CNS; 101% in the experiment with SF-295 CNS; 101% in the experiment on SF-539 CNS. In addition, the growth in the experiment with UACC-257 melanoma was 19.7%; in the experiment with M14 melanoma, 27.5%.
In the case of `N#Cc1ccc(-c2ccc3c(c2)NC(=O)/C3=C\c2ccc[nH]2)cc1`, the growth in the experiment on NCI-H23 lung was 36.4%; with NCI-H226 lung it was 58.1%; with NCI-H322M lung it was 70%; with HOP-62 NSCLC, 84.4%; with NCI-H460 lung, 76.2%; in the experiment with HOP-92 NSCLC, 36.4%. The growth in the experiment on NCI-H522 lung is 81.8%; in the experiment on A549/ATCC NSCLC, 104%; with 786-0 renal it was 105%; in the experiment on COLO 205 colon, 93.9%; in the experiment on DU-145 prostate it was 106%; in the experiment with K-562 leukemia, 105%. Besides, the growth in the experiment with MALME-3M melanoma was 98%; in the experiment with MDA-MB-231 breast it was 45.9%; in the experiment on RXF 393 renal it was 67.3%; in the experiment with SF-268 CNS, 96.6%; in the experiment with SF-295 CNS it was 95.7%; in the experiment on SF-539 CNS, 101%. Besides, the growth in the experiment with UACC-257 melanoma is 112%; in the experiment on M14 melanoma, 102%.
Regarding `Cc1nccc2c3ccc(OCc4cn(-c5ccc(Cl)cc5)nn4)cc3n(CCCc3ccccc3)c12`, the growth in the experiment on NCI-H23 lung was 70.5%; in the experiment on NCI-H226 lung, -10.9% (active); with NCI-H322M lung, 50%; in the experiment on HOP-62 NSCLC it was 6.51% (active); with NCI-H460 lung it was 14.4%; in the experiment with HOP-92 NSCLC, 26.6%. Also, the growth is 46.6% with NCI-H522 lung; 4.77% (active) in the experiment with A549/ATCC NSCLC; -72.6% (active) in the experiment on 786-0 renal; -3.42% (active) with COLO 205 colon; 27.6% in the experiment with DU-145 prostate; 11.1% in the experiment with K-562 leukemia. In addition, the growth is -7.83% (active) in the experiment on MALME-3M melanoma; 27.4% in the experiment with MDA-MB-231 breast; -2.27% (active) in the experiment on RXF 393 renal; -5.93% (active) in the experiment on SF-268 CNS; 8.27% (active) with SF-295 CNS; -16.5% (active) in the experiment on SF-539 CNS. In addition, the growth in the experiment on UACC-257 melanoma was -34.6% (active); in the experiment on M14 melanoma it was -73.2% (active).
Consider `c1ccc(-c2nn(-c3ccccc3)[n+](-c3ccccc3-c3ccccc3)n2)cc1`, for which the growth in the experiment on NCI-H23 lung was 5.14% (active); in the experiment with NCI-H226 lung, 28.1%; in the experiment on NCI-H322M lung, 40.6%; in the experiment on HOP-62 NSCLC, 32.6%; in the experiment with NCI-H460 lung, 5.11% (active); with HOP-92 NSCLC, -24.4% (active). For the same molecule, the growth with NCI-H522 lung is -7.02% (active); in the experiment on A549/ATCC NSCLC it was 17.3%; in the experiment on 786-0 renal, 30.8%; in the experiment with COLO 205 colon it was -34.5% (active); in the experiment with DU-145 prostate, 22.8%; in the experiment with K-562 leukemia it was 5.29% (active). The growth in the experiment on MALME-3M melanoma was -31.7% (active); in the experiment on MDA-MB-231 breast it was 35.5%; in the experiment with RXF 393 renal, 10.1%; in the experiment with SF-268 CNS, 22%; with SF-295 CNS, 3.4% (active); in the experiment with SF-539 CNS, 22.9%. Further, the results for the growth in the experiment with UACC-257 melanoma and in the experiment with M14 melanoma were 9.82% (active) and 23.2%, respectively.
